# PubChem BioAssay AID1626 (SRMLSC, 2009)
# In all, about 220,000 compounds went through this assay and about 2,000 (0.91%) were called active. Another 2% or so got no clear call; they are omitted. No stated cut-off is given here; in the data, inconclusive means inhibition above about 80% without an active follow-up result; inactive means below that; test concentration not stated here. The list is a sample of the results. Entries with a potency or affinity are not part of this list.
# Experiment: M. tuberculosis H37Rv growth inhibitors, H37Rv strain (AID 1626);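 further: bacteria incubated seven days before Alamar blue readout; 0% = bacteria only wells and 100% = bacteria with antibiotic wells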
# Conditions: active compounds read high, concentration not given here
row,Compound,inhibition
1,Cc1ccc(/C=N/n2c(C)n[nH]c2=S)o1,-0.73% (inactive)
2,Cn1c(SCc2nc3ccccc3[nH]2)nnc1-c1cccnc1,-8.31% (inactive)
3,Brc1ccccc1-n1nnc(-c2ccnc3ccccc23)n1,-5.72% (inactive)
4,COC(=O)COc1cccc(NC(=O)c2ccccc2)c1,10.8% (inactive)
5,O=C(COc1ccc2c(c1)CCC2)NCc1cccc(Cl)c1,13.9% (inactive)
6,O=C(COc1cccc(Cl)c1Cl)Nc1ccc2c(c1)CCC2,-7.06% (inactive)
7,COc1ccc(OCC(=O)Nc2cccc(OC)c2)cc1,0.47% (inactive)
8,O=C(COC(=O)c1cncc(Br)c1)Nc1ccc2c(c1)OCO2,2.32% (inactive)
9,O=C(COC(=O)c1ccc(F)cc1F)Nc1ccc2[nH]c(=O)[nH]c2c1,0.74% (inactive)
10,CCCC(=O)Nc1ccc2oc(-c3ccncc3)nc2c1,0.51% (inactive)
11,Cc1c(Cl)cccc1NC(=O)Cn1c(-c2ccc(F)cc2)noc1=O,-3.42% (inactive)
12,Cc1c(O)c(S(=O)(=O)c2ccccc2)c(=O)n(-c2ccccc2)c1-c1ccccc1,-1.42% (inactive)
13,NNC(=S)Nc1ccc(S(=O)(=O)N2CCOCC2)cc1,-8.51% (inactive)
14,CCCOc1ccc(C(=O)Nc2nc(C)c(Cc3ccc4c(c3)OCO4)s2)cc1,2.21% (inactive)
15,Cc1nc(NC(=O)c2ccc(Cl)cc2)sc1Cc1ccc2c(c1)OCO2,-0.23% (inactive)
16,COc1cccc(C(=O)N(Cc2nc(-c3ccc(C)cc3)no2)C(C)C)c1,-3.98% (inactive)
17,COc1cc(/C=C/C(=O)OCC(=O)NC(=O)NC(C)C)cc(S(=O)(=O)N2CCc3ccccc32)c1OC,3.06% (inactive)
18,Cc1ccccc1CSCCNC(=O)Nc1ccccc1,-0.63% (inactive)
19,Cc1c2c(nc3ccccc13)OCC2,-16.5% (inactive)
20,Cc1c2c(nc3ccccc13)CCC(C(C)(C)C)C2 (stereo unspecified),6.35% (inactive)
21,CCc1cccc(NC(=O)Cc2ccc([N+](=O)[O-])cc2)c1,58.6% (inactive)

row,Compound,inhibition
1,Nc1c(C(=O)O)cnn1-c1ccc([N+](=O)[O-])cc1,-2.22% (inactive)
2,O=C(Cc1ccc([N+](=O)[O-])cc1)Nc1ccc(Cl)cc1,3.56% (inactive)
3,O=C(Nc1ccc([N+](=O)[O-])cc1)Nc1ccc(Cl)cc1F,9.88% (inactive)
4,O=C(c1ccc(F)cc1)N1CCN(C2CCC(c3ccccc3)CC2)CC1 (stereo unspecified),5.5% (inactive)
5,CCOC(=O)c1ccc(NC(=O)CSc2nc(NC(=O)c3ccccc3)c3c(C)c(C)oc3n2)cc1,9.26% (inactive)
6,COc1cc(CCN2C(=O)N[C@@H](CCc3ccccc3)C(C(C)=O)=C2C)cc(OC)c1OC,-6.61% (inactive)
7,Oc1ccc(CN2CCN(Cc3ccccc3)CC2)c2cccnc12,-2.63% (inactive)
8,Oc1ccc(F)c2cccnc12,44.5% (inactive)
9,CC(C)COCc1ccc(O)c2ncccc12,47.1% (inactive)
10,O=C(N/N=C/c1ccc(O)c2ncccc12)c1cccc(Br)c1,-4.1% (inactive)
11,OCc1ccc(O)c2ncccc12,1.86% (inactive)
12,COCc1cc(CN2CCCC2)c(O)c2ncccc12,-1.29% (inactive)
13,CC(C)CC(c1nnnn1CC1CCCO1)N1CCN(Cc2ccc3c(c2)OCO3)CC1 (stereo unspecified),0.16% (inactive)
14,CCN1C/C(=C/c2sccc2C)c2nc3ccccc3c(C(=O)O)c2C1,-0.78% (inactive)
15,Nc1nnnn1CC(=O)N/N=C/c1cc([N+](=O)[O-])ccc1Cl,-0.24% (inactive)
16,Cc1ccc(C(=O)COC(=O)CN2C(=O)C3C4CCC(C4)C3C2=O)cc1[N+](=O)[O-] (stereo unspecified),19.5% (inactive)
17,Cc1ccc(CNC(=O)c2ccc(Cn3nc(C)c(Cl)c3C)o2)cc1,2.97% (inactive)
18,COc1ccc(NC(=O)CCN2CCOCC2)c(OC)c1,-3.47% (inactive)
19,COc1ccc(-c2nc3ccccc3c(=O)n2CCOc2ccccc2C)cc1,0.63% (inactive)
20,CC(C)c1cc(C(=O)O)c2ccccc2n1,-2.96% (inactive)
21,COc1ccc(-n2c(-c3ccc(Br)cc3)c[n+]3c2CCC3)cc1,2.38% (inactive)

row,Compound,inhibition
1,Brc1ccc(-c2cn3c(n2)CCc2ccc4cccnc4c2-3)cc1,-2.02% (inactive)
2,COc1cc(/C=N/NC(=O)COc2cc(C)cc(C)c2)ccc1OS(=O)(=O)c1ccc(C)cc1,10.7% (inactive)
3,COc1ccc(CC(=O)Nc2ccc3c(c2)CCC3)cc1,9.72% (inactive)
4,CC(=O)Nc1ccc(NC(=O)COc2ccc3c(c2)CCC3)cc1,10.5% (inactive)
5,CCc1ccc(CN(C)CC(=O)Nc2ccc3c(c2)CCC3)cc1,48% (inactive)
6,COc1cccc(NC(=O)COc2ccc3c(c2)CCC3)c1,74.3% (inactive)
7,Cc1cc(C(=O)Cn2nc(C(=O)O)c3ccccc3c2=O)c(C)n1CCc1ccc(F)cc1,3.54% (inactive)
8,CC(C)OCCCNC(=O)Nc1cccc2ccccc12,-3.82% (inactive)
9,CCOC(=O)c1c(NC(=O)COc2cccc3c2CCN(C)C3=O)sc2c1CCC2,31.8% (inactive)
10,C/C(N)=C(/C#N)C(=O)COC(=O)c1ccccc1Oc1ccccc1,-2.05% (inactive)
11,O=C(Nc1ccc(N2CCN(C(=O)c3ccccc3)CC2)cc1)c1cc2ccccc2o1,9.58% (inactive)
12,O=C(Nc1ccc(N2CCN(C(=O)c3ccco3)CC2)cc1)c1ccccc1,7.16% (inactive)
13,O=C(Nc1ccc(N2CCN(C(=O)c3ccco3)CC2)cc1)c1ccco1,-0.76% (inactive)
14,O=C(Nc1ccc(N2CCN(C(=O)c3ccc(Cl)cc3)CC2)cc1)c1ccc2c(c1)OCCO2,-4.15% (inactive)
15,O=C(Nc1ccc(N2CCN(C(=O)c3ccc(Cl)cc3)CC2)cc1)c1cc2ccccc2o1,-12.4% (inactive)
16,O=C(Nc1ccc(N2CCN(C(=O)c3ccccc3)CC2)cc1)c1ccc(Br)o1,19.7% (inactive)
17,Cc1ccc(-c2nn(-c3ccccc3)cc2/C=C/C(=O)OCC(=O)NC2CC2)o1,6.54% (inactive)
18,Cc1cc(C)n(-c2ccc(C(=O)Nc3cccnc3Cl)cc2)n1,-2.86% (inactive)
19,CS(=O)(=O)N1CCc2cc(NC(=O)c3ccc(Cl)cc3Cl)ccc21,-3.19% (inactive)
